Cruzain noTriton = inhibitors of Trypanosoma cruzi cruzain without detergent | purified cruzain, Z-FR-AMC fluorescence, no detergent | P25779 | AID 1476 | Potency, µM, without a hit: max response, negative = inhibition, usual class: inhibitors | 200,000 compounds, 2.3% hits;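 also: plate controls were enzyme without inhibitor for no effect and buffer without enzyme for full effect; nearly all actives have a fitted effect of over 40% in size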
Target sequence (P25779 123-467 limits assumed): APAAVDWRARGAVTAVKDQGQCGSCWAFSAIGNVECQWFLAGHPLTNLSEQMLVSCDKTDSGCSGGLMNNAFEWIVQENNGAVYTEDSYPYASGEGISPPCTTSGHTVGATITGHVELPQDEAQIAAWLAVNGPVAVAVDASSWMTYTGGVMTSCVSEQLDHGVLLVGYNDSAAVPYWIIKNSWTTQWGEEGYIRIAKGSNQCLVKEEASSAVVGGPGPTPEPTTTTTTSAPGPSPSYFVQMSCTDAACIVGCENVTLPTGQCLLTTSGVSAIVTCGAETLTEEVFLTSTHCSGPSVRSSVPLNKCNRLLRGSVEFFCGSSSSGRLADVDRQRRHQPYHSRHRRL
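Purified cruzain at 1.5 nM, pre-incubated 15 min with compound at room temperature in 100 mM sodium acetate pH 5.5, 5 mM DTT, 0.00005% Triton X-100. Reaction started with 2 uM Z-FR-AMC; AMC fluorescence increase over 60 s gives rate.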
Cruzain Triton = inhibitors of Trypanosoma cruzi cruzain with detergent; purified cruzain, Z-FR-AMC fluorescence, 0.01% Triton; Potency, µM, inactives show max response, negative = inhibition, actives largely listed as inhibitors; 200,000 compounds, 0.43% hits; P25779;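 also: plate controls were neutral wells for no effect and buffer without enzyme for full effect; nearly all actives have a fitted effect of over 40% in size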
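Read-out: AMC fluorescence (360 nm excitation, 450 nm emission), four reads over 2 min, first-to-third difference used. Conditions: cruzain 1.5 nM, Z-FR-AMC 2 uM, pH 5.5 acetate, 5 mM DTT, 0.01% Triton X-100.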
* = called active by the depositor; ? = inconclusive. An excerpt weighted towards active compounds, which were near 2.5% of everything screened. Calls follow the shape of the dose curve; as a rule, active = well fitted curve in the direction sought with a large enough effect; inconclusive = small, poorly fitted or top-dose-only effect, or another doubt; inactive = no such curve, though single readings can be large; an effect the other way counts as inactive or inconclusive. Potency is read from the fitted curve at half-maximal effect.

SMILES | Cruzain noTriton | Cruzain Triton
COc1cccc(C2c3c(oc4cc(C)cc(C)c4c3=O)C(=O)N2CCc2ccc(OC)c(OC)c2)c1 (centres undefined) | 9% | 0%
Cc1ccc(NC(=O)C(Cc2c[nH]c3ccccc23)NC(=O)OCC(C)C)cc1 (centres undefined) | -5% | -11%
Nc1cc(C(=O)OCC(=O)NC(c2ccccc2)c2ccccc2)ccc1Cl | 25µM* | -1%
CC(=O)c1cccc(Nc2c3c(nc4nc(-c5cccs5)nn24)CCCC3)c1 | -8% | -5%
O=C(N/N=C/c1cn(-c2ccccc2)nc1-c1ccccc1)c1ccco1 | 4% | -10%
COc1cc(OC)c(OC)cc1/C=C/C(=O)c1ccc(NS(=O)(=O)c2ccc(C)cc2)cc1 | 20µM* | -4%
COc1ccc(Cl)cc1Nc1nc(-c2sc(NC(=O)c3ccco3)nc2C)cs1 | 16µM* | -1%
Cc1cc(Cl)ccc1OCC(=O)O | 6% | 4%
O=C(O)c1nc(-c2ccccc2)[nH]c1C(=O)O | -6% | 4%
CCOC(=O)c1c(-c2ccccc2)oc2ccc(NS(=O)(=O)c3ccc(C)cc3C)cc12 | 16µM* | -1%
OC[C@@H]1[C@@H](c2ccccc2)C(c2ccccc2)=NN1c1ccccc1 | 28µM* | 0%
CCc1ccc(C2=C/C(=C/c3cccnc3)C(=O)O2)cc1 | 3% | -10%
Clc1cccc(C(Cl)(Cl)Cl)n1 | -3% | 0%
CCCCC/C=C\C/C=C\C/C=C\C/C=C\CCCCCC(=O)NCCCC(=O)O | -11% | 4%
CCc1ccccc1N(CC)C(=O)C(=O)Nc1ccc2nc3n(c(=O)c2c1)CCCCC3 | ? | -6%
COc1ccc(CNC(=O)C(=O)NCC2OCCN2S(=O)(=O)c2cccs2)cc1 (centres undefined) | -7% | -2%
c1ccc(CNc2oc(-c3ccccc3)nc2-c2ccccc2)cc1 | -10% | -1%
CC(=O)c1cccc(NC(=O)c2cc(-c3ccc(C)cc3)on2)c1 | 25µM* | 1%
CN(C)c1ccc(C(CNC(=O)c2ccccc2Cl)N2CCc3ccccc32)cc1 (centres undefined) | 32µM* | -17%
O=C(C1CCC(Cn2c(=O)c3sccc3n(Cc3ccccc3)c2=O)CC1)N1CCCCC1 (centres undefined) | 3% | -8%
O=C(Nc1ccc(Cl)c(C(F)(F)F)c1)c1nc2ccccc2nc1N1CCCCC1 | -9% | -7%
Cc1ccc(-n2c(C)cc(/C=N/Nc3ccc([N+](=O)[O-])cn3)c2C)cc1 | 7.9µM* | -6%
O=C(CNC(=O)c1ccc(Cl)cc1)OCc1nc2ccccc2s1 | 16µM* | 14µM*
CC1=NC(Nc2nc(C)c3ccccc3n2)=NC(C)(C)C1 | 16µM* | 20µM*
COc1ccc(Cn2c(C(=O)O)c(CNC3CCCCCC3)c3ccc(OC)cc32)cc1 | 14% | -5%
SMILES | Cruzain noTriton | Cruzain Triton
OCC(CO)(CBr)CBr | -1% | 1%
Cc1nc2ccc(NC(=O)N3CCCCC3)cc2nc1C | -14% | -4%
COc1ccc(N2CCN(C(c3ccccc3)c3nnc(-c4ccccc4Cl)o3)CC2)cc1 (centres undefined) | -11% | -4%
CN(c1ccccc1)S(=O)(=O)c1ccc(NC(=S)NC(=O)C2CC2)cc1 | -26% | -5%
COC(=O)c1cc2sc(Cl)cc2n1CC(=O)Nc1cc(OC)cc(OC)c1 | 18% | -2%
COc1cc(/C=C(\C#N)c2nc3ccc(C)cc3[nH]2)ccc1OC(C)C | 4% | -1%
COc1cccc([C@@H]2Oc3ccc(OC)cc3C(=O)[C@H]2OC(=O)Nc2ccc(OC(F)F)cc2)c1 | -8% | -3%
CC1C(=O)OC2CC34C5CC(C(C)(C)C)C36C(OC(=O)C6O)OC4(C(=O)O5)C21O (centres undefined) | 1% | 5%
Cc1ccc([N+](=O)[O-])cc1/C=N/Nc1nnnn1-c1ccccc1 | -10% | 1%
CC1CCCN(CCOc2ccc(Br)cc2)C1 (centres undefined) | 5% | 3%
CCOc1ccc(C2=NC(c3cccs3)=Nc3ccc(CC)cc3N2)cc1OCC | -1% | -6%
C=CCNC(=O)c1cc([N+](=O)[O-])cc2c(=O)[nH]c(Nc3ccc(Cl)c(Cl)c3)nc12 | -7% | -11%
NC(N)=Nc1nc(CSCC/C(N)=N\S(N)(=O)=O)cs1 | 13µM* | 25µM*
CCOC(=O)c1noc2ncn(CC(=O)Nc3ccc(OC)c(Cl)c3)c(=O)c12 | 10% | -1%
